The source of these data is PubChem BioAssay (NCI).

Test [1] is described as follows: NCI Yeast Anticancer Drug Screen. Data for the rad50 strain (AID 155).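 Note: 0% = growth of vehicle-only cultures of the same strain.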 To be noted: S. cerevisiae rad50 strain growth inhibition; at 50.0 µM; hits give high values. In outline: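 Yeast carrying a defined DNA repair defect were exposed to test compounds, and growth was compared with vehicle-treated controls to give percent inhibition.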
Test [2] can be described thus: NCI Yeast Anticancer Drug Screen. Data for the mec2-1 strain (AID 157). The conditions noted are these: S. cerevisiae mec2-1 strain, at 50.0 µM, hits give high values. In outline:
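Cells of the genetically defined mec2-1 yeast strain are incubated with test compound. Inhibition of growth is calculated against vehicle-treated controls.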

Test [3] in a line: NCI Yeast Anticancer Drug Screen. Data for the sgs1 mgt1 strain (AID 161).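 Note: 0% = growth of cultures given vehicle only.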 To be noted: S. cerevisiae sgs1 mgt1 strain, at 50.0 µM, hits give high values. The procedure, abridged: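 Genetically altered yeast, compound exposure, growth inhibition relative to vehicle.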
Test [4] can be described thus: NCI Yeast Anticancer Drug Screen. Data for the cln2 rad14 strain (AID 165).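 Note: 0% = growth equal to vehicle treated cultures.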 The conditions noted are these: S. cerevisiae cln2 rad14 strain, at 50.0 µM, hits give high values. In outline: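 The screen exposed genetically defined yeast (cln2 rad14) to test compounds and scored growth inhibition relative to vehicle-treated controls.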
The nature of test [5]: NCI Yeast Anticancer Drug Screen. Data for the bub3 strain (AID 167). To be noted: S. cerevisiae bub3 mutant strain, at 50.0 µM, hits give high values. In outline: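 Compounds were applied to a genetically altered yeast strain carrying a cell-cycle control defect. Growth inhibition was scored against vehicle-treated controls.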
Test [6] in a line: NCI Yeast Anticancer Drug Screen. Data for the mlh1 rad18 strain (AID 175). The conditions noted are these: S. cerevisiae mlh1 rad18 strain growth inhibition; at 50.0 µM; hits give high values. The procedure, abridged:
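Compound-treated yeast growth, normalised to vehicle controls. Strain bears defined DNA repair mutations.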

This is part of a sample that, as a whole, favours compounds with a hit. Of some 79,000 tested, about 15% had one in any assay. Unmarked numbers belong to inactive results. Calls of active or inactive are those of the source. Cut-off read from the data, not from the text of the source: active = growth inhibition above about 70%; inactive = the rest.

Turning to `O=C(Nc1ccccc1CCl)Nc1ccccc1CCl` (tested in a mixture with another compound), the growth inhibition in test [1] is 7.6%; in test [2], 3.35%; in test [3], -11.4%; in test [4] it was 3.65%; in test [5], -4.1%; in test [6], 15.4%.
Take `CC1(C(=O)Sc2ccccc2)OC1(C)c1ccccc1` (stereo unspecified): the growth inhibition in test [1] was -8.5%; in test [2] it was 7.65%; in test [3], 4.85%; in test [4], -28.1%; in test [5], 14.8%; in test [6] it was 18.1%.
`CC(C)C(=O)Nc1ccc([N+](=O)[O-])cc1`: the growth inhibition was 26.1% in test [1]; 4.2% in test [2]; 10.8% in test [3]; 9.4% in test [4]; -36% in test [5]; -17.3% in test [6].
As to `CCOc1cc(/C=N\NC(=S)N/N=C/c2ccc(O)c(OCC)c2)ccc1O`, the growth inhibition was -15.2% in test [1]; -0.75% in test [2]; -4.35% in test [3]; 1.55% in test [4]; -6.65% in test [5]; 29.9% in test [6].
For the molecule `CCCCCCCCCCCCCCCC/C(C(=O)OC)=C(/O)C(=O)OCC`, the growth inhibition in test [1] is -4.7%; in test [2] it was -12.1%; in test [3], -3.65%; in test [4], -67%; in test [5], -1.2%; in test [6], -5.75%.
On to `CC1CC(C)NC(C)C1` (stereo unspecified), for which the growth inhibition is -17.1% in test [1]; -25.6% in test [2]; -50% in test [3]; 3.15% in test [4]; -10.9% in test [5]; -7.6% in test [6].
`CCCCCCCCCC(O)CO` (stereo unspecified): the growth inhibition is -20.6% in test [1]; -20.7% in test [2]; -23.8% in test [3]; 6.4% in test [4]; -10.6% in test [5]; -5.95% in test [6].
Take `CCCCCCCN(CCCCCCC)CC(O)c1c(OC)c2ccccc2c2ccccc12` (stereo unspecified): the growth inhibition was 94.8% (active) in test [1]; 34.4% in test [2]; 96.2% (active) in test [3]; 93% (active) in test [4]; 24.9% in test [5]; 93.7% (active) in test [6].
As for `CC(=O)Nc1ccc(/C=N/NC(=O)c2ccc(O)cc2)cc1`, the growth inhibition in test [1] was 1.7%; in test [2], 9.55%; in test [3], -2%; in test [4], 4.15%; in test [5], 2.35%; in test [6], 0.9%.
For `C=CCNC(=O)CCCCCCC/C=C\CCCCCCCC`, the growth inhibition was 16.6% in test [1]; -8.5% in test [2]; -1.45% in test [3]; -27.6% in test [4]; -2.85% in test [5]; 9.4% in test [6].
On to `CCOC(=O)C(Cc1ccc(O)cc1)NC(=O)c1cc2c(cn1)[nH]c1ccccc12` (stereo unspecified), for which the growth inhibition in test [1] was 11%; in test [2] it was 16.2%; in test [3], 7.45%; in test [4], -19.8%; in test [5] it was -1%; in test [6], 4.65%.
In the case of `CC[n+]1ccccc1Br`, the growth inhibition in test [1] is 19.2%; in test [2], 18.6%; in test [3] it was 10.1%; in test [4] it was -7.4%; in test [5], 6.05%; in test [6] it was 18.6%.
Consider `O=C1C[C@@]23CCC4(CC2=CCC[C@H]3O1)OCCO4`, for which the growth inhibition is -16.9% in test [1]; -19.6% in test [2]; 3.2% in test [3]; 14.7% in test [4]; 17.5% in test [5]; -12.3% in test [6].
In the case of `CCOC(=O)c1ccc(C(=O)OCC)n1-c1cc2cc(c1)CSCc1cc(cc(-n3c(C(=O)OCC)ccc3C(=O)OCC)c1)CSC2`, the growth inhibition in test [1] is -26.2%; in test [2], -30.1%; in test [3], -20.9%; in test [4], 16.6%; in test [5] it was -13.8%; in test [6], -5.15%.
Consider `COc1ccc(Cc2cc3c(cc2OCCOC(C)=O)OCO3)cc1`, for which the growth inhibition in test [1] is 16.8%; in test [2], 11.3%; in test [3] it was 10.4%; in test [4], 0.05%; in test [5], 15.2%; in test [6] it was 23.4%.
On to `CCOC(=O)NC(=O)c1cn(CCSCCOC(=O)NCCCCCCNC(=O)OCCSCCn2cc(C(=O)NC(=O)OCC)c(=O)[nH]c2=O)c(=O)[nH]c1=O`, for which the growth inhibition in test [1] was 28.7%; in test [2], 20.6%; in test [3], 11.9%; in test [4], 12.9%; in test [5], -51.2%; in test [6] it was 23.2%.
With `CN/N=C(\C(=O)Nc1ccc(C)c(C)c1)C(C(=O)OC)c1nc2ccc([N+](=O)[O-])cc2[nH]c1=O` (stereo unspecified), the growth inhibition in test [1] was -42.9%; in test [2], 2.7%; in test [3], -19.1%; in test [4] it was 19.3%; in test [5], -1.25%; in test [6], -18.2%.
Consider `O=c1c2ccccc2ncn1C1OC(CO)C(O)C1O` (stereo unspecified), for which the growth inhibition is 17.6% in test [1]; -19.1% in test [2]; -13.9% in test [3]; 4.95% in test [4]; 6.95% in test [5]; -2.05% in test [6].
For the molecule `COc1cc2c(cc1OC)C(c1ccccc1)ON(C)CC2` (stereo unspecified), the growth inhibition was -4.15% in test [1]; -1.7% in test [2]; -3.35% in test [3]; -13.4% in test [4]; 1.45% in test [5]; 1.35% in test [6].
With `Cc1ccc(NC(=O)CC(=O)n2nc(-c3ccccc3)c(N=Nc3ccc(Cl)cc3)c2-c2ccccc2)cc1`, the growth inhibition in test [1] is 9.95%; in test [2], 4%; in test [3] it was 13.9%; in test [4] it was 22.7%; in test [5], 46%; in test [6] it was 37.7%.
Take `C[C@@]12CCC(=O)C=C1CC[C@H]1C2C(=O)C[C@]2(C)C1CC[C@@]2(O)C(=O)COC(=O)CCC(=O)O` (stereo partly specified): the growth inhibition in test [1] is 0.1%; in test [2], 10.3%; in test [3], -19.8%; in test [4], 4.45%; in test [5], 6.95%; in test [6], 0.25%.
Take `O=C(CN1CCOCC1)Nc1cccc(Cl)c1`: the growth inhibition in test [1] is 0.5%; in test [2] it was -20.1%; in test [3], -2.6%; in test [4], -14.8%; in test [5], 58.3%; in test [6], -29.1%.
Consider `O=C(Oc1ccc(OC(=O)c2ccccc2)c(C2CCCCCC2)c1)c1ccccc1`, for which the growth inhibition in test [1] was 32.9%; in test [2] it was -1.75%; in test [3], 25.1%; in test [4] it was 14.3%; in test [5], 7.1%; in test [6], 9%.
Take `CC1(C)CC23C(=O)N(c4ccccc4)C(=Nc4ccccc4)NC2=CC(C#N)=C(C#N)C3O1` (stereo unspecified): the growth inhibition in test [1] was 2.6%; in test [2] it was -3.9%; in test [3], 5.3%; in test [4], 23.9%; in test [5], 0.85%; in test [6], -15.8%.
As for `CCCCC1(C(NC(=O)c2ccccc2Cl)c2ccncc2)C(=O)N(c2ccccc2)N(c2ccccc2)C1=O` (stereo unspecified), the growth inhibition in test [1] was 33.8%; in test [2], 15.8%; in test [3], 9.15%; in test [4], 6.35%; in test [5], 33.5%; in test [6], 41.5%.
Turning to `c1ccc2cc3c(NC4=NCCO4)cccc3cc2c1`, the growth inhibition is -2.8% in test [1]; 5.9% in test [2]; -2.7% in test [3]; 22.4% in test [4]; 33.1% in test [5]; 16.2% in test [6].
With `COc1nc(NC2OC(CO)C(O)C(O)C2O)c(Br)c(=O)n1C` (stereo unspecified), the growth inhibition in test [1] is 4.4%; in test [2], -1.15%; in test [3] it was -3.6%; in test [4], -4.1%; in test [5] it was 0.75%; in test [6], 23%.
In the case of `CCOC(=O)C[N+]1(C)CCC(O)CC1` (stereo unspecified), the growth inhibition was 3.15% in test [1]; 26.1% in test [2]; -2.55% in test [3]; -0.45% in test [4]; 16.6% in test [5]; 7.55% in test [6].
Consider `Cc1cccc(C)c1NC(=O)C(=O)/C(=C(\N)c1ccccc1)c1ccccc1`, for which the growth inhibition is -14.3% in test [1]; -9.5% in test [2]; -15.2% in test [3]; 29.8% in test [4]; 10.2% in test [5]; -9.15% in test [6].
For `COC(=O)/C=C/C(=N/N(C)c1ccccc1)c1ccccc1`, the growth inhibition in test [1] is 3.35%; in test [2] it was -0.2%; in test [3] it was 2.75%; in test [4], -49%; in test [5] it was 11%; in test [6], -5.15%.
As to `c1ccc(OC23CC4CC(CC(C4)C2)C3)cc1`, the growth inhibition in test [1] is -9.45%; in test [2], -5%; in test [3] it was -5.2%; in test [4], 42.8%; in test [5] it was -18.8%; in test [6], -21.6%.
In the case of `O=S(/C=C/C=C/S(=O)(=O)c1ccccc1)c1ccccc1` (stereo unspecified), the growth inhibition in test [1] was 18.1%; in test [2] it was 24.2%; in test [3] it was 30.5%; in test [4] it was 19.3%; in test [5], 43.4%; in test [6], 74% (active).
With `OC(CNC1CC2CCC1C2)COc1cccc2ccccc12` (stereo unspecified), the growth inhibition was 68.4% in test [1]; 42.9% in test [2]; 76.5% (active) in test [3]; 52.4% in test [4]; 51% in test [5]; 82.4% (active) in test [6].
In the case of `CCOP(=O)(OCC)C(F)(F)Cc1cnc(C)c2c1COC(C)(C)O2`, the growth inhibition in test [1] was -14.8%; in test [2], -34.8%; in test [3], -32.5%; in test [4], -16.7%; in test [5], 17.9%; in test [6] it was -27.3%.
On to `CC(=O)N1c2ccccc2C23CCN4CC5=CCOC(O)C(C5CC42)C13` (stereo unspecified), for which the growth inhibition in test [1] is -20.1%; in test [2], -21.4%; in test [3], -18.6%; in test [4] it was -6.55%; in test [5] it was -13.9%; in test [6] it was -62.4%.
Regarding `COc1cc(C(=O)NC(CCN)(c2ccccc2)c2ccccc2)cc(OC)c1OC`, the growth inhibition is -2.55% in test [1]; 30.4% in test [2]; 14.4% in test [3]; 10.4% in test [4]; 43.2% in test [5]; 29.8% in test [6].
